Laboratory results published in PubChem BioAssay (NCI).
This is part of a sample that, as a whole, favours compounds with a hit. Of some 79,000 tested, about 15% had one in any assay. A number with no mark means an inactive call. Active and inactive are the calls of the source. No stated cut-off is given here; in the data, active means growth inhibition above about 70%; inactive means the rest.

Key:
[1] = NCI Yeast Anticancer Drug Screen. Data for the rad50 strain (AID 155);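 further: 0% = growth of vehicle-only cultures of the same strain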; settings: S. cerevisiae rad50 strain growth inhibition, hits give high values
How it was run: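 DNA repair mutant yeast, compound exposure, growth read-out; inhibition is taken relative to vehicle.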

[2] = NCI Yeast Anticancer Drug Screen. Data for the mec2-1 strain (AID 157); settings: S. cerevisiae mec2-1 strain, hits give high values
How it was run: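 Each compound was tested on mec2-1 yeast, a strain altered in DNA damage repair or cell cycle control. Growth inhibition is reported relative to vehicle.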

[3] = NCI Yeast Anticancer Drug Screen. Data for the sgs1 mgt1 strain (AID 161);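 further: 0% = growth of cultures given vehicle only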; settings: S. cerevisiae sgs1 mgt1 strain, hits give high values
How it was run: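 Inhibition of yeast growth, normalised to vehicle-treated controls, is reported for a strain bearing genetic alterations in DNA damage repair.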

[4] = NCI Yeast Anticancer Drug Screen. Data for the cln2 rad14 strain (AID 165);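 further: 0% = growth equal to vehicle treated cultures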; settings: S. cerevisiae cln2 rad14 strain, hits give high values
How it was run: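 Test compounds were added to cln2 rad14 yeast cultures; inhibition of growth was then determined by comparison with vehicle treatment.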

[5] = NCI Yeast Anticancer Drug Screen. Data for the bub3 strain (AID 167); settings: S. cerevisiae bub3 mutant strain, hits give high values
How it was run: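 In this screen, a yeast mutant lacking normal mitotic checkpoint function is challenged with compound. Relative growth versus vehicle gives the inhibition value.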

[6] = NCI Yeast Anticancer Drug Screen. Data for the mlh1 rad18 strain (AID 175); settings: S. cerevisiae mlh1 rad18 strain growth inhibition, hits give high values
How it was run: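 Inhibition values reflect reduced growth of mutant yeast versus vehicle-treated controls following compound exposure; the mutations affect DNA damage repair.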

[7] = at 5.0 µM (retest, dose inferred, filed as 0.5)
[8] = at 50.0 µM (retest, dose inferred, filed as 5.0)

| SMILES | growth inhibition [1, 7] [%] | growth inhibition [1, 8] | growth inhibition ([1]; at 50.0 µM) | growth inhibition [2, 7] [%] | growth inhibition [2, 8] | growth inhibition ([2]; at 50.0 µM) | growth inhibition [3, 7] [%] | growth inhibition [3, 8] | growth inhibition ([3]; at 50.0 µM) | growth inhibition [4, 7] [%] | growth inhibition [4, 8] | growth inhibition ([4]; at 50.0 µM) | growth inhibition [5, 7] | growth inhibition [5, 8] | growth inhibition ([5]; at 50.0 µM) | growth inhibition [6, 7] [%] | growth inhibition [6, 8] | growth inhibition ([6]; at 50.0 µM) |
| --- | --- | --- | --- | --- | --- | --- | --- | --- | --- | --- | --- | --- | --- | --- | --- | --- | --- | --- |
| CN(C)/C=C(\C(=O)c1ccccc1)n1nc(-c2ccccc2)cc1-c1ccccc1 | 15 | 45% | 72.5% (active) | -4 | 20% | 73.7% (active) | 11 | 48% | 83.3% (active) | 22 | 50% | 70.2% (active) | -3% | 38% | 74% (active) |  |  |  |
| COc1ccc(C)c2nc3ccccc3nc12 | -119 | 86% (active) | 97% (active) | -42 | 24% | 74.5% (active) | -64 | 51% | 38.7% | -49 | 37% | 56.2% | -58% | 31% | 91.9% (active) | -110 | 67% | 87.7% (active) |
| CCN1C(Cl)=NS(=O)(=O)c2ccccc21 | 17 | 36% | -24.4% | 24 | 43% | -3.45% | 22 | 39% | -8.5% | 19 | 32% | -4% | 19% | 53% | -0.05% |  |  |  |
| c1ccc2c(c1)[nH]c1c[n+]3c(c[n+]12)[nH]c1ccccc13 | 7 | 53% | 71.6% (active) | 8 | 47% | 5.45% | 10 | 67% | 58.9% | -7 | 29% | 45.2% | -8% | 50% | 6% | 4 | 84% (active) | 80% (active) |
| CCCCN(CCCC)/N=C\C1=C2NC(=O)/C(C)=C\C=C/C(OC)C(OC(N)=O)/C(C)=C/C(C)C(O)C(OC)CC(C)CC(=C(OC)C1=O)C2=O (stereo unspecified) | 2 | 81% (active) | 54.4% | -2 | 87% (active) | 48.4% | -4 | 89% (active) | 47.9% | -8 | 78% (active) | 47.6% | -3% | 32% | 44% | -2 | 80% (active) | 60.5% |
| O=C(N/C(=C\c1ccc2c(c1)OCO2)c1nc2ccccc2s1)c1ccccc1 | 19 | 98% (active) | 97% (active) | 1 | 98% (active) | 97.9% (active) | 38 | 98% (active) | 98.1% (active) | 10 | 97% (active) | 96.8% (active) | 19% | 98% (active) | 96.8% (active) |  |  |  |
| CCCCCCCC(=O)N1CCCCC1CC (stereo unspecified) | -142 | 14% | 72.1% (active) | -49 | -30% | 25.6% | -63 | 24% | 73% (active) | -53 | -68% | -6.15% | -53% | 17% | -9.4% | -118 | -64% | 24.2% |
| C/C(=N\NC(=S)N1CCC(O)CC1)c1ccccn1 | 14 | 93% (active) | 99% (active) | 14 | 94% (active) | 99.5% (active) | 40 | 99% (active) | 99.2% (active) | 16 | 95% (active) | 98.2% (active) | 39% | 97% (active) | 98.8% (active) | 28 | 98% (active) | 98.8% (active) |
| CN(C)CCC(=O)[C@@]1(O)CC[C@H]2[C@@H]3CC=C4C[C@@H](O)CC[C@]4(C)[C@H]3CC[C@@]21C | 25 | 70% (active) | 44.1% | 11 | 63% | 75.4% (active) | 20 | 71% (active) | 58.1% | 8 | 34% | -18% | -1% | 59% | 49.1% |  |  |  |
| C[n+]1c(/C=C/c2cccc([N+](=O)[O-])c2)sc2ccccc21 | 10 | 97% (active) | 97.6% (active) | 15 | 99% (active) | 96.2% (active) | -1 | 98% (active) | 97.9% (active) | 14 | 97% (active) | 98.8% (active) | 7% | 97% (active) | 96% (active) | 13 | 98% (active) | 99.2% (active) |
| Nc1nc(=O)[nH]c([O-])c1N=O.Nc1nc(=O)[nH]c([O-])c1N=O.[Ag+].[Ag+] | 37 | -25% | 96.8% (active) | 44 | -8% | 98.7% (active) | 63 | -28% | 92.9% (active) | 28 | -17% | 98.8% (active) | 76% (active) | -28% | 99.2% (active) | 36 | -21% | 96.9% (active) |
| CC(C)=CCC/C(C)=C/CC/C(C)=C/CC/C=C(\C)CC/C=C(\C)CCC[N+](C)(C)[O-] | 14 | 90% (active) | 98.9% (active) | 17 | 91% (active) | 99.4% (active) | 46 | 94% (active) | 99.2% (active) | 5 | 59% | 98.4% (active) | 16% | 95% (active) | 98.8% (active) | 13 | 73% (active) | 99.1% (active) |
| CCOc1c(N=Nc2ccccc2Cl)c(C)nn1C(=S)S | -9 | 36% | 89.3% (active) | -15 | 9% | 80.7% (active) | 8 | 4% | 77.3% (active) | -42 | -6% | 92.2% (active) | -20% | 17% | 74% (active) | -23 | 40% | 96% (active) |
| CCOC(=O)/C(Cl)=C(\C)Nc1nc2c(ccc3ccccc32)s1 | 22 | 20% | 8.8% | 1 | 66% | 26.6% | -8 | 31% | -0.75% | 15 | 71% (active) | 97.3% (active) | -4% | 94% (active) | 94.9% (active) | 0 | 21% | 0.6% |
| COc1nc2nc(SC(CC(=O)O)C(=O)c3ccc(Cl)cc3)[nH]c2c2ccccc12 (stereo unspecified) | 1 | 7% | 10.1% | 0 | 1% | 7.45% | 2 | -18% | -3.85% | 2 | -15% | -12.1% | -2% | -1% | -5.45% | -1 |  | 32.9% |
| O=C1C(=O)N(c2ccccc2)N=C1N=Nc1ccccc1 | 4 | 33% | 90.4% (active) | 8 | 80% (active) | 86.7% (active) | 14 | 63% | 96.2% (active) | 2 | 43% | 41.8% | 14% | 73% (active) | 69% |  |  |  |
| CNC(=O)NN(C)C=O | 0 | 2% | -12.1% | 4 | 2% | 45.5% | 2 | 1% | -7.95% | -2 | -4% | 12.1% | -2% | -5% | -4.35% | -4 | -3% | -4.55% |
| Cc1ccc(N2CCN(c3c(N)cncc3Br)CC2)cc1 | -4 | -4% | 94% (active) | 6 | 14% | 97.3% (active) | 0 | 18% | 92.8% (active) | 0 | -15% | 46.5% | 19% | 71% (active) | 96% (active) | -4 | -1% | 90.8% (active) |
| O=c1oc2ccccc2c(O)c1/C=N/C(=S)Nc1ccccc1 | 13 | 93% (active) | 71% (active) | -3 | 87% (active) | 34.5% | 6 | 88% (active) | 18.5% | 0 | 32% | 20.8% | 12% | 92% (active) | 46.9% | 9 | 97% (active) | 76% (active) |
